About 83,000 compounds went through this panel and 20% of them were active in at least one assay; those are over-represented in the sample as a whole.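 For each line, cells grew in 96-well plates with the test compound present at a single concentration for 48 hours.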 A number with no mark means an inactive call. Activity calls are given as the source filed them. How the source made its calls: active means growth percent below 10; inactive means the rest.
What was measured:
Assay in all cases: NCI-60 one-dose screen, 48 h (100 = growth as untreated, 0 = no growth, -100 = all killed)
SR leukemia = details: 10 µM unless noted
RPMI-8226 leukemia = details: 10 µM unless noted
OVCAR-8 ovarian = details: 10 µM unless noted
OVCAR-5 ovarian = details: 10 µM unless noted
SK-OV-3 ovarian = details: 10 µM unless noted
IGROV1 ovarian = details: 10 µM unless noted
OVCAR-3 ovarian = details: 10 µM unless noted
HS 578T breast = details: 10 µM unless noted
NCI/ADR-RES ovarian = details: 10 µM unless noted
T-47D breast = details: 10 µM unless noted
BT-549 breast = details: 10 µM unless noted
SW-620 colon = details: 10 µM unless noted
MCF7 breast = details: 10 µM unless noted
HCT-116 colon = details: 10 µM unless noted
HCC-2998 colon = details: 10 µM unless noted
KM12 colon = details: 10 µM unless noted
MDA-MB-435 melanoma = details: 10 µM unless noted
OVCAR-4 ovarian = details: 10 µM

SMILES | growth (SR leukemia) | growth (RPMI-8226 leukemia) | growth (OVCAR-8 ovarian) | growth (OVCAR-5 ovarian) | growth (SK-OV-3 ovarian) | growth (IGROV1 ovarian) | growth (OVCAR-3 ovarian) | growth (HS 578T breast) | growth (NCI/ADR-RES ovarian) | growth (T-47D breast) | growth (BT-549 breast) | growth (SW-620 colon) | growth (MCF7 breast) | growth (HCT-116 colon) | growth (HCC-2998 colon) | growth (KM12 colon) | growth (MDA-MB-435 melanoma) | growth (OVCAR-4 ovarian) [%]
CC1(C)CC[C@]23CC[C@]4(C)[C@H](CC[C@@H]5[C@@]6(C)C/C(=C/c7ccncc7)C(=O)C(C)(C)[C@@H]6CC[C@]54C)[C@H]2[C@H]1OC3=O | 93.5% [100 µM] | 41.1% [100 µM] | 51.9% [100 µM] | 111% [100 µM] | 47.7% [100 µM] | 70.1% [100 µM] | 85.2% [100 µM] | -3.34% [100 µM] (active) | 64.4% [100 µM] | 62.6% [100 µM] | 52.4% [100 µM] | 80.8% [100 µM] | 70.1% [100 µM] | 47.9% [100 µM] | 78.2% [100 µM] | 81.3% [100 µM] | – | –
CC(C)=CC/C=C(/C)[C@H]1CC[C@]2(C)[C@@H]1CC[C@@H]1[C@@]3(C)CCCNC(C)(C)[C@@H]3CC[C@]12C | 15.2% [100 µM] | -40.1% [100 µM] (active) | -29.5% [100 µM] (active) | -85.9% [100 µM] (active) | -66.8% [100 µM] (active) | -74.1% [100 µM] (active) | -47.8% [100 µM] (active) | -50.2% [100 µM] (active) | -69.6% [100 µM] (active) | -50.9% [100 µM] (active) | -54.9% [100 µM] (active) | -57.5% [100 µM] (active) | -54.6% [100 µM] (active) | -61% [100 µM] (active) | -50.5% [100 µM] (active) | -57.4% [100 µM] (active) | -75.4% [100 µM] (active) | –
CCOC(=O)c1cc(C#N)n2ncc3ccccc3c12 | 98.4% | 105% | 97.7% | 84.7% | 107% | 92.4% | 103% | 98.3% | 97.7% | 92.2% | 91.5% | 98% | 87.2% | 90.8% | 104% | 102% | 103% | –
O=C(Nc1ccc(Oc2ccc(F)cc2)c(Cl)c1)c1cccnn1 | 97.6% | 62.6% | 71.3% | 84% | – | 97.6% | 73.6% | 95.6% | 69.4% | 37.6% | 103% | 94.1% | 65.3% | 96.8% | 89.1% | 79.2% | 67.2% | –
COc1ccccc1S(=O)Nc1ccccc1 (centres undefined) | 82.7% | 99.9% | 94.2% | – | 105% | 107% | 107% | 82% | 105% | 107% | 108% | 72% | 95.1% | 115% | 107% | 106% | 97.6% | 110
CC[C@]12C=CCN3CC[C@@]4(c5ccc(OC)cc5N(C)[C@H]4[C@@](O)(C(=O)OC)[C@@H]1OC(=O)CCC(=O)N[C@H](Cc1c[nH]c4ccccc14)C(=O)OC)[C@@H]32 | 26% [100 µM] | 0.693% [100 µM] (active) | 0.282% [100 µM] (active) | -58.1% [100 µM] (active) | -18.1% [100 µM] (active) | -38.7% [100 µM] (active) | -48.8% [100 µM] (active) | -43.8% [100 µM] (active) | -30.7% [100 µM] (active) | -29.3% [100 µM] (active) | – | -50.6% [100 µM] (active) | -43.3% [100 µM] (active) | 3.55% [100 µM] (active) | -43.3% [100 µM] (active) | -35.1% [100 µM] (active) | -60.6% [100 µM] (active) | –
Cc1ccc(-n2nc3n(/c2=N\C(=O)NS(=O)(=O)c2ccc(C)cc2)CCN3C2=NCCN2)cc1 | 135% | 106% | 103% | 95.4% | 99.1% | 104% | 109% | – | 105% | 78.3% | 84.4% | 104% | – | 87.3% | 97.3% | 105% | 97.3% | –
